Experimental data taken from PubChem BioAssay (NCI).
This is part of a sample that, as a whole, favours compounds with a hit. Of some 79,000 tested, about 15% had one in any assay. Calls of active or inactive are those of the source. No stated cut-off is given here; in the data, active means growth inhibition above about 70%; inactive means the rest.

How the values were obtained:
[1] = NCI Yeast Anticancer Drug Screen. Data for the rad50 strain (AID 155);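 further: 0% = growth of vehicle-only cultures of the same strain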; settings: S. cerevisiae rad50 strain growth inhibition, stronger effect = higher value
How it was run: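 Vehicle-treated cultures provide the reference for the growth inhibition reported for compound-exposed, repair-deficient yeast.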

[2] = NCI Yeast Anticancer Drug Screen. Data for the mec2-1 strain (AID 157); settings: S. cerevisiae mec2-1 strain, stronger effect = higher value
How it was run: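 Strain: mec2-1 (DNA repair/cell cycle alteration). Compound exposure, then growth measured; inhibition expressed relative to vehicle.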

[3] = NCI Yeast Anticancer Drug Screen. Data for the sgs1 mgt1 strain (AID 161);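 further: 0% = growth of cultures given vehicle only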; settings: S. cerevisiae sgs1 mgt1 strain, stronger effect = higher value
How it was run: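 Read-out: growth inhibition vs vehicle controls. Cells: mutant yeast strain deficient in DNA damage repair.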

[4] = NCI Yeast Anticancer Drug Screen. Data for the cln2 rad14 strain (AID 165);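 further: 0% = growth equal to vehicle treated cultures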; settings: S. cerevisiae cln2 rad14 strain, stronger effect = higher value
How it was run: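 Compounds are applied to the cln2 rad14 yeast strain, and growth is then compared with that of vehicle-treated cultures to give inhibition.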

[5] = NCI Yeast Anticancer Drug Screen. Data for the bub3 strain (AID 167); settings: S. cerevisiae bub3 mutant strain, stronger effect = higher value
How it was run: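 Mutant yeast screening strain plus compound; vehicle-treated cultures serve as the 0% inhibition reference.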

[6] = NCI Yeast Anticancer Drug Screen. Data for the mlh1 rad18 strain (AID 175); settings: S. cerevisiae mlh1 rad18 strain growth inhibition, stronger effect = higher value
How it was run: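 Read-out is yeast growth inhibition, calculated against vehicle-only controls. The compound was applied to a strain engineered with DNA damage repair alterations.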

[7] = at 5.0 µM (retest, dose inferred, filed as 0.5)
[8] = at 50.0 µM (retest, dose inferred, filed as 5.0)

Measured: growth inhibition

CCCCC(CC(=O)O)c1ccc(Cl)cc1 (stereo not given)
inactive: [1]; [7] -146% | [1]; [8] -7% | [1]; at 50.0 µM 57.5% | [2]; [7] -43% | [2]; [8] 17% | [2]; at 50.0 µM 60.7% | [3]; [7] -58% | [3]; [8] 5% | [3]; at 50.0 µM 40.6% | [4]; [7] -63% | [4]; [8] 37% | [5]; [7] -61% | [5]; [8] 28% | [5]; at 50.0 µM 54.6% | [6]; [7] -133% | [6]; [8] 13% | [6]; at 50.0 µM 66%
active: [4]; at 50.0 µM 70%

CCOc1ncc(Cl)c(OCC)n1
inactive: [1]; [7] 3% | [1]; [8] -5% | [1]; at 50.0 µM -25.4% | [2]; [7] -4% | [2]; [8] -2% | [2]; at 50.0 µM 35.9% | [3]; [7] -1% | [3]; [8] -6% | [3]; at 50.0 µM -28.2% | [4]; [7] -7% | [4]; [8] 2% | [4]; at 50.0 µM -21.3% | [5]; [7] 1% | [5]; [8] -3% | [5]; at 50.0 µM -12.7% | [6]; [7] 2% | [6]; [8] -5% | [6]; at 50.0 µM -18.1%

CN(C)CC1CCC/C(=C\c2ccc(Cl)cc2)C1=O (stereo not given)
active: [1]; [8] 99% | [1]; at 50.0 µM 80.5% | [2]; [8] 99% | [2]; at 50.0 µM 86.8% | [3]; [8] 99% | [3]; at 50.0 µM 92.5% | [4]; [8] 99% | [4]; at 50.0 µM 87% | [5]; [8] 99% | [5]; at 50.0 µM 91.4% | [6]; [8] 99% | [6]; at 50.0 µM 91.3%
inactive: [1]; [7] -15% | [2]; [7] -25% | [3]; [7] -28% | [4]; [7] -25% | [5]; [7] -38% | [6]; [7] -14%

CCC/C(=N\NC(=S)N1CCCCCC1)c1ccccn1
active: [1]; [8] 97% | [1]; at 50.0 µM 90.3% | [2]; [7] 77% | [2]; [8] 97% | [2]; at 50.0 µM 93.5% | [3]; [7] 72% | [3]; [8] 97% | [3]; at 50.0 µM 90.9% | [4]; [8] 97% | [4]; at 50.0 µM 91.7% | [5]; [7] 90% | [5]; [8] 96% | [5]; at 50.0 µM 90.7% | [6]; [7] 82% | [6]; [8] 96% | [6]; at 50.0 µM 90.2%
inactive: [1]; [7] 69% | [4]; [7] 66%

CN(C)CCC(=O)/C=C/c1ccccc1
active: [3]; at 50.0 µM 75.9%
inactive: [1]; [7] -2% | [1]; [8] 3% | [1]; at 50.0 µM 53% | [2]; [7] -1% | [2]; [8] 5% | [2]; at 50.0 µM 38% | [3]; [7] -3% | [3]; [8] 1% | [4]; [7] -2% | [4]; [8] 1% | [4]; at 50.0 µM 38.1% | [5]; [7] -3% | [5]; [8] 11% | [5]; at 50.0 µM 61% | [6]; [7] -3% | [6]; [8] 4% | [6]; at 50.0 µM 63.1%

Oc1c(Cl)c2ccccc2c2ccccc12
inactive: [1]; [7] -2% | [1]; [8] 59% | [2]; [7] 56% | [2]; [8] 48% | [3]; [7] 1% | [3]; [8] 23% | [4]; [7] -1% | [4]; [8] 24% | [5]; [7] 37% | [6]; [7] 8% | [6]; [8] 44%
active: [1]; at 50.0 µM 98.6% | [2]; at 50.0 µM 99.2% | [3]; at 50.0 µM 99% | [4]; at 50.0 µM 98.5% | [5]; [8] 76% | [5]; at 50.0 µM 93.5% | [6]; at 50.0 µM 98.7%

CCCCCCCCCCCCCC(=O)OCC[N+](C)(C)C
inactive: [1]; [7] 26% | [2]; [7] 27% | [3]; [7] 41% | [4]; [7] 32% | [5]; [7] 40% | [6]; [7] 34%
active: [1]; [8] 98% | [1]; at 50.0 µM 90.2% | [2]; [8] 99% | [2]; at 50.0 µM 92.5% | [3]; [8] 99% | [3]; at 50.0 µM 92.9% | [4]; [8] 98% | [4]; at 50.0 µM 88.8% | [5]; [8] 99% | [5]; at 50.0 µM 91.5% | [6]; [8] 98% | [6]; at 50.0 µM 90.5%

COc1cc(C2SC(N)=Nc3c2c(C)nn3C(=O)c2ccccc2O)cc(OC)c1OC (stereo not given)
active: [1]; [8] 80% | [2]; [8] 71% | [3]; [8] 75% | [3]; at 50.0 µM 79.8% | [5]; [8] 70% | [5]; at 50.0 µM 79.1% | [6]; [8] 86%
inactive: [1]; [7] -1% | [1]; at 50.0 µM 52.5% | [2]; [7] -10% | [2]; at 50.0 µM 39.9% | [3]; [7] -5% | [4]; [7] 3% | [4]; [8] 25% | [4]; at 50.0 µM 56.4% | [5]; [7] -1% | [6]; [7] 6% | [6]; at 50.0 µM 50.2%

Oc1c(Cl)cc(Br)cc1Cl
inactive: [1]; [7] 44% | [2]; [7] 19% | [3]; [7] 11% | [4]; [7] 3% | [5]; [7] 13% | [6]; [7] 12%
active: [1]; [8] 95% | [1]; at 50.0 µM 84.7% | [2]; [8] 99% | [2]; at 50.0 µM 92.9% | [3]; [8] 93% | [3]; at 50.0 µM 96.5% | [4]; [8] 99% | [4]; at 50.0 µM 78.5% | [5]; [8] 99% | [5]; at 50.0 µM 89.3% | [6]; [8] 97% | [6]; at 50.0 µM 91.8%

Cc1nc(-n2nc(-c3ccccc3)cc2-c2ccccc2)sc1C(/C=C\c1ccc([N+](=O)[O-])cc1)=N/NC(=S)NN
inactive: [1]; [7] 4% | [1]; at 50.0 µM 61.3% | [2]; [7] 3% | [2]; at 50.0 µM 37.1% | [3]; [7] 11% | [4]; [7] 0% | [4]; [8] 67% | [4]; at 50.0 µM 10.8% | [5]; [7] 25% | [5]; at 50.0 µM 65.7% | [6]; [7] -2% | [6]; at 50.0 µM 64.8%
active: [1]; [8] 87% | [2]; [8] 86% | [3]; [8] 91% | [3]; at 50.0 µM 80.7% | [5]; [8] 88% | [6]; [8] 80%
